Results published in the supplement of paper PMC8975748.
Where a name gives a salt, the structure may show the parent alone.

The compounds below were run on Saccharomyces cerevisiae BY4741 SeMeCo community (assay: z-score of subpopulation abundance vs DMSO median, subpopulation auxotrophic for HLM; higher = larger share of this subpopulation than in DMSO controls). Conditions: 10 µM; 24 h; SM minimal medium; subpopulation (auxotrophy): HLM.
Procedure: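 Fluorescent four-plasmid SeMeCo (self-establishing metabolically cooperating S. cerevisiae BY4741 community; plasmids pH-mRuby2, pL-mWasabi, pU-eCFP, pM-TagRFP657) was grown 24 h in minimal SM medium with each Selleck FDA-approved drug at 10 µM in 384-well plates. Cells were fixed and imaged by high-content confocal microscopy. For each auxotrophic subpopulation (and the prototroph), a z-score gives the deviation from the DMSO vehicle-control population median.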
With `CCCCCCCCN=C(N)NC(N)=NCc1ccc(Cl)c(Cl)c1` [Olanexidine Hydrochloride semihydrate] the “z-score of subpopulation abundance” value was 72.9. `NNc1nncc2ccccc12` [Hydralazine HCl] was tested, and the “z-score of subpopulation abundance” value was 0.17. For `CC(C)c1c(C(=O)Nc2ccccc2)c(-c2ccccc2)c(-c2ccc(F)cc2)n1CC[C@@H](O)C[C@@H](O)CC(=O)O` [Atorvastatin], the “z-score of subpopulation abundance” value was 1.21. In the case of `Cc1c(S(=O)(=O)O)oc2c1C(=O)C(=O)c1c-2ccc2c1CCCC2(C)C` [Tanshinone IIA sulfonate (sodium)], the “z-score of subpopulation abundance” value is reported as 3.71. In the case of `CC[C@@H]1C(=O)OC[C@@H]1Cc1cncn1C` [Pilocarpine HCl], the “z-score of subpopulation abundance” value is reported as -0.18. With `CCC[S+]([O-])c1ccc2[nH]c(NC(=O)OC)nc2c1` (stereo not given) [Albendazole Oxide] the “z-score of subpopulation abundance” value was -0.85. For `Clc1ccc(COC(Cn2ccnc2)c2ccc(Cl)cc2Cl)cc1` (stereo not given) [Econazole], the “z-score of subpopulation abundance” value was 17.3. For `Cc1onc(-c2c(F)cccc2Cl)c1C(=O)N[C@@H]1C(=O)N2[C@@H]1SC(C)(C)[C@@H]2C(=O)O` [Flucloxacillin sodium], the “z-score of subpopulation abundance” value was -0.51. For `Cc1ccc(Cl)c(Nc2ccccc2C(=O)O)c1Cl` [Meclofenamate Sodium], the “z-score of subpopulation abundance” value was -0.85. With `COC(=O)C1=C(C)NC(C)=C(C(=O)OC(C)C)C1c1cccc2nonc12` (stereo not given) [Isradipine] the “z-score of subpopulation abundance” value was -0.7. `CCCc1nc(C)c2c(=O)nc(-c3cc(S(=O)(=O)N4CCN(CC)CC4)ccc3OCC)[nH]n12` [Vardenafil HCl Trihydrate] was tested, and the “z-score of subpopulation abundance” value was -0.16. For `CN1CCN(C2=Nc3ccccc3Oc3ccc(Cl)cc32)CC1` [Loxapine Succinate], the “z-score of subpopulation abundance” value was 0.21. `C[n+]1ccccc1C=NO` [Pralidoxime Iodide] was tested, and the “z-score of subpopulation abundance” value was 0.32. For `CCOC(=O)c1ccc(O)cc1` [Ethylparaben], the “z-score of subpopulation abundance” value was 0.26. In the case of `C=C[C@H]1CN2CC[C@H]1C[C@H]2[C@H](O)c1ccnc2ccc(OC)cc12` [Quinine HCl Dihydrate], the “z-score of subpopulation abundance” value is reported as 0.48. `CC1CCc2c(N3CCC(O)CC3)c(F)cc3c(=O)c(C(=O)O)cn1c23` (stereo not given) [Nadifloxacin] was tested, and the “z-score of subpopulation abundance” value was 0.15. In the case of `CC/C=C(\C(=O)N[C@@H]1C(=O)N2C(C(=O)OCOC(=O)C(C)(C)C)=C(COC(N)=O)CS[C@H]12)c1csc(N)n1` [Cefcapene Pivoxil Hydrochloride], the “z-score of subpopulation abundance” value is reported as 0.64. With `COc1cc(O)c(C(=O)Nc2nc(C(=O)NCCN(C(C)C)C(C)C)cs2)cc1OC` [Acotiamide] the “z-score of subpopulation abundance” value was 0.73. With `CN1CCC(=C2c3ccccc3CCc3sccc32)CC1` [Pizotifen Malate] the “z-score of subpopulation abundance” value was 0.21. In the case of `N[C@H]1CONC1=O` [L-Cycloserine], the “z-score of subpopulation abundance” value is reported as 5.24. With `NC(=O)N1c2ccccc2C=Cc2ccccc21` [Carbamazepine] the “z-score of subpopulation abundance” value was 0.02. For `Oc1c(Cl)cc(Cl)c2cccnc12` [Chloroxine], the “z-score of subpopulation abundance” value was 45.7. With `CC[N+](CC)(CC)CCOc1cccc(OCC[N+](CC)(CC)CC)c1OCC[N+](CC)(CC)CC` [Gallamine Triethiodide] the “z-score of subpopulation abundance” value was -0.27. `CC[C@@]1(O)C(=O)OCc2c1cc1n(c2=O)Cc2cc3cc(O)ccc3nc2-1` [(S)-10-Hydroxycamptothecin] was tested, and the “z-score of subpopulation abundance” value was 0.07. In the case of `CN[C@H]1C(=O)N[C@@H]2Cc3ccc(cc3)Oc3cc4cc(c3O[C@@H]3O[C@H](C(=O)O)[C@@H](O)[C@H](O)[C@H]3NC(=O)CCCCCCCCC(C)C)Oc3ccc(cc3Cl)[C@@H](O)[C@@H]3NC(=O)[C@H](NC(=O)[C@@H]4NC(=O)[C@@H](NC2=O)c2cc(cc(O)c2Cl)Oc2cc1ccc2O)c1ccc(O)c(c1)-c1c(O[C@H]2O[C@H](CO)[C@@H](O)[C@H](O)[C@@H]2O)cc(O)cc1[C@@H](C(=O)NCCCN(C)C)NC3=O` [Dalbavancin], the “z-score of subpopulation abundance” value is reported as 1.32. For `CCCN(CCc1cccs1)[C@H]1CCc2c(O)cccc2C1` [Rotigotine], the “z-score of subpopulation abundance” value was -0.19. In the case of `COC(=O)Nc1nc2cc(C(=O)c3ccccc3)ccc2[nH]1` [Mebendazole], the “z-score of subpopulation abundance” value is reported as 1.83. In the case of `O=C(O)c1ccccc1C(=O)Nc1ccc(S(=O)(=O)Nc2nccs2)cc1` [Phthalylsulfathiazole], the “z-score of subpopulation abundance” value is reported as -0.76. For `Cc1nc(C)c(Cl)c(O)c1Cl` [Clopidol], the “z-score of subpopulation abundance” value was 0.14. `CC(=O)OCC1=C(C(=O)O)N2C(=O)[C@@H](NC(=O)Cc3cccs3)[C@H]2SC1` [Cephalothin] was tested, and the “z-score of subpopulation abundance” value was 0.05. For `Nc1ccc(S(=O)(=O)NC(=O)c2ccccc2)cc1` [Sulfabenzamide], the “z-score of subpopulation abundance” value was 0.11. With `CC1(C)CC[C@]2(C(=O)O)CC[C@]3(C)C(=CC[C@@H]4[C@@]5(C)CC[C@H](O)C(C)(C)[C@@H]5CC[C@]43C)[C@@H]2C1` [Oleanolic Acid] the “z-score of subpopulation abundance” value was 0.33. `C[C@@H]1[C@H](O)[C@@H](C)/C=C/C=C/C=C/C=C/C=C/C=C/C=C/[C@H](O[C@@H]2O[C@H](C)[C@@H](O)[C@H](N)[C@@H]2O)C[C@@H]2O[C@](O)(C[C@@H](O)C[C@@H](O)[C@H](O)CC[C@@H](O)C[C@@H](O)CC(=O)O[C@H]1C)C[C@H](O)[C@H]2C(=O)O` [Amphotericin B] was tested, and the “z-score of subpopulation abundance” value was 12.6. `CC1(C)S[C@@H]2[C@H](NC(=O)C(c3ccccc3)S(=O)(=O)O)C(=O)N2[C@H]1C(=O)O` (stereo not given in full) [Sulbenicillin Sodium] was tested, and the “z-score of subpopulation abundance” value was 3.16. With `CCCCCCCCOc1ccccc1C(=O)Nc1ccc(C(=O)OCC[N+](C)(CC)CC)cc1` [Otilonium Bromide] the “z-score of subpopulation abundance” value was 9.05. With `NC[C@@H]1O[C@H](O[C@H]2[C@@H](O)[C@H](O[C@@H]3[C@@H](O)[C@H](N)C[C@H](N)[C@H]3O[C@H]3O[C@H](CN)[C@@H](O)[C@H](O)[C@H]3N)O[C@@H]2CO)[C@H](N)[C@@H](O)[C@@H]1O` [Neomycin sulfate] the “z-score of subpopulation abundance” value was -0.3. `CO/N=C(\C(=O)N[C@@H]1C(=O)N2C(C(=O)O)=C(CSc3nnnn3C)CS[C@H]12)c1csc(N)n1` [Cefmenoxime hydrochloride] was tested, and the “z-score of subpopulation abundance” value was -0.86. In the case of `Nc1ccc(/N=N/c2ccccc2)c(N)n1` [Phenazopyridine HCl], the “z-score of subpopulation abundance” value is reported as 0.39. In the case of `CS(=O)(=O)Nc1ccc([N+](=O)[O-])cc1Oc1ccccc1` [Nimesulide], the “z-score of subpopulation abundance” value is reported as -0.08. In the case of `C[N+](C)(C)CCO.[Cl-]` [Choline Chloride], the “z-score of subpopulation abundance” value is reported as -0.83.
